# A selection: hits, their analogues and other compounds. The true share with any hit is near 3.2%.
# PrPC surface inh – inhibitors of human cell surface prion protein PrPC, primary screen, cell-based, TR-FRET. AID 720596, 2013. TR-FRET read-out. inhibition, % at 13.8 µM. 370,000 tested, 0.43% active. Major prion protein (Homo sapiens), P04156; in the data active = inhibition above about 24%; note: 0% = median of the test wells and 100% = reference compound wells
# Mtb FBA inh – Mtb FBA enzyme inhibitors, primary screen, biochemical, fluorescence, strain H37Rv. purified M. tuberculosis FBA, fluorescence read-out. inhibition, % at 1 µM. 360,000 tested, 2.3% active. Fructose-bisphosphate aldolase (Mycobacterium tuberculosis (strain ATCC 25618 / H37Rv)), …; in the data active = inhibition above about 27%;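 note: 0% = vehicle and 100% = reference inhibitor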
# Target sequence (P9WQA3 whole entry, looked up): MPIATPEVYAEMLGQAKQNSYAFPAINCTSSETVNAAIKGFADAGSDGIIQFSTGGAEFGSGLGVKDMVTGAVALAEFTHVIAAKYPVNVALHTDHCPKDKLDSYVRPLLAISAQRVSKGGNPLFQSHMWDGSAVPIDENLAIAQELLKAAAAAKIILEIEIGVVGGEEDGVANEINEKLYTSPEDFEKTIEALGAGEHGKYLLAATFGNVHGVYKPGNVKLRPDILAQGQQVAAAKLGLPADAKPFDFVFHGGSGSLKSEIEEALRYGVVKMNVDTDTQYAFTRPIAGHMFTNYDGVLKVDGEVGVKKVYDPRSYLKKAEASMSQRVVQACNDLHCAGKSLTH
# GDH-TPI counter-1 – GDH-TPI coupling enzyme inhibitors, primary screen, artefact control for M. tuberculosis FBA inhibitor project, biochemical, absorbance, full deck | inhibition, % at 4.8 µM | GDH-TPI coupled enzyme counterscreen, NADH absorbance | 360,000 tested, 1.2% active; in the data active = inhibition above about 30%;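 note: 0% = DMSO wells and 100% = wells lacking the enzyme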
# Yp Topo-I inh – Yersinia pestis topoisomerase I inhibitors, primary screen, biochemical, cleavage product accumulation, plate reader, single point | Y. pestis Topo-I cleavage product accumulation | AID 504884, 2011 | 360,000 tested, 0.064% active | DNA topoisomerase I (Yersinia pestis CO92) | activity, % at 10 µM; in the data active = activity above about 50%, passing the limit was not always enough
# TcdB GH inh – TcdB glycohydrolase inhibitors, primary screen, biochemical, single point, plate reader; 350,000 tested, 0.24% active; TcdB glycohydrolase enzymatic assay; Toxin B (Clostridioides difficile), P18177; inhibition, % at 9.99 µM; AID 652162, 2013
# Mtb FBA confirm – M. tuberculosis aldolase blockers, biochemical, fluorescence, strain H37Rv, confirmation; shares compounds with Mtb FBA inh; purified M. tuberculosis FBA, fluorescence read-out; inhibition, % at 1 µM; 5,600 tested, 78% active; AID 651616, 2012; in the data active = inhibition above about 27%;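 note: 0% = vehicle wells and 100% = reference inhibitor wells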
# GDH-TPI counter-2 – GDH-TPI coupling enzyme inhibitors, artefact control for M. tuberculosis FBA inhibitor project, biochemical, fluorescence, high throughput; 5,600 tested, 81% active; inhibition, % at 1 µM; GDH-TPI coupled enzyme counterscreen; shares compounds with Mtb FBA inh
# An asterisk follows results filed as active; . = no result given; + = active, no number. Cut-off read from the data, not from the text of the source, unless noted: active = inhibition above about 10%; inactive = the rest.
SMILES,PrPC surface inh,Mtb FBA inh,GDH-TPI counter-1,Yp Topo-I inh,TcdB GH inh,Mtb FBA confirm,GDH-TPI counter-2
CCn1c(=O)c2cc(C(=O)NCc3cccs3)sc2c2ccccc21,-1,11,14,-2,1,.,.
CN(C)c1ccc(-c2ccnc3c2CC(C)(C(=O)NCCc2ccccc2)O3)cc1 (configuration not stated),-5,47*,15,30,0,109*,73*
CC(=O)NCCn1c(C)cc2ccccc21,-18,6,13,0,1,.,.
COc1ccc(NC(=O)NNC(=O)c2ccc3ccccc3c2O)cc1OC,0,36*,9,-9,1,.,+
Cc1nc(-c2cccc(S(=O)(=O)N3CCC(C)CC3)c2)cs1,4,41*,0,29,.,+,+
Cc1cc(NC(=O)c2coc(=O)c(Br)c2)ccc1C(C)C,-6,49*,12,-4,0,+,+
O=C1CC(c2ccc(O)cc2)Oc2cc(O)cc(O)c21 (configuration not stated),1,-1,27,-1,2,.,.
CCCNC(=O)N1[C@@H]2CN(C(=O)c3cccnc3)c3ccccc3[C@@H]2[C@@H]1CO,.,.,.,.,0,.,.
O=C(Nc1ccccc1)C1Cc2c(-c3ccc4c(c3)OCO4)ccnc2O1 (configuration not stated),2,46*,7,25,1,143*,146*
O=C1C(Cl)=C(N2CCCCCC2)C(=O)N1c1ccccc1Cl,6,-1,-1,12,1,.,.
Cc1ccc(S(=O)(=O)Nc2cccc(C(=O)NCc3ccc(S(N)(=O)=O)cc3)c2)cc1,1,27*,5,1,1,156*,128*
C[C@@H]1CCCCO[C@@H](CN(C)C(=O)Nc2cccc3ccccc23)[C@H](C)CN([C@@H](C)CO)C(=O)c2cc(NS(=O)(=O)c3ccc(Cl)cc3)ccc2O1,.,.,.,.,1,.,.
C[C@@H]1CN([C@@H](C)CO)S(=O)(=O)c2ccc(C3=CCCCC3)cc2O[C@H]1CN(C)S(=O)(=O)c1cn(C)cn1,.,.,.,.,-1,.,.
COC(=O)C[C@H]1CC[C@@H]2[C@@H](COc3ccc(NC(=O)C4CC4)cc3C(=O)N2C)O1,.,.,.,.,-1,.,.
Nc1ccccc1C(=O)NCc1ccc(Cl)cc1,9,49*,11,6,.,161*,139*
COc1ccc(S(=O)(=O)N(C)C[C@H]2Oc3c(NC(=O)c4cc(C)nn4C)cccc3C(=O)N([C@@H](C)CO)C[C@H]2C)cc1,.,.,.,.,-1,.,.
CCOc1c2ccc(C(=O)NCc3ccc4c(c3)OCO4)cc2nn1CC,-5,51*,8,16,0,102*,84*
C[C@@H]1CCCCO[C@@H](CN(C)Cc2ccncc2)[C@@H](C)CN([C@@H](C)CO)C(=O)c2cc(NC(=O)Nc3ccccc3)ccc2O1,.,.,.,.,-1,.,.
Cc1ccc2[nH]c3c(c2c1)CCCC3=O,1,12,12,8,.,.,.
Cc1cc(S(N)(=O)=O)c(N)c(S(N)(=O)=O)c1,2,29*,8,-5,-1,+,+
COc1cc(S(C)=O)ccc1-c1nc2ncccc2[nH]1 (configuration not stated),4,55*,32*,1,3,90*,72*
CCOc1ccc(C(=O)NCC(=O)OCC(=O)N2C(C)CCCC2C)cc1 (configuration not stated),-3,2,6,3,.,.,.
COc1ccc2ccc(=O)oc2c1CC(=O)C(C)C,-3,39*,14,0,0,27,18*
Cc1nnc2sc(-c3ccc(-c4ccc(Cl)c(C(F)(F)F)c4)o3)nn12,-9,76*,15,-3,.,130*,115*
COc1ccc(C2Nc3ccccc3C(=O)N2O)cc1OC (configuration not stated),1,5,-1,-3,.,.,.
SMILES,PrPC surface inh,Mtb FBA inh,GDH-TPI counter-1,Yp Topo-I inh,TcdB GH inh,Mtb FBA confirm,GDH-TPI counter-2
N=c1c(C(=O)NCc2ccco2)cc2c(=O)n3ccccc3nc2n1Cc1ccc(Cl)cc1,-17,44*,13,-8,.,113*,87*
Cc1cccc2nc3ccccc3cc12,11,33*,-7,2,-2,49*,33*
CN(Cc1ccccc1)c1oc(-c2ccco2)nc1C#N,4,67*,16,16,.,41*,37*
CNC(=S)N1N=C(c2ccc(Br)cc2)CC1c1ccc(Br)cc1 (configuration not stated),4,2,24,4,.,.,.
CO[C@H]1CN(C)C(=O)c2ccc(NC(=O)Nc3cc(F)ccc3F)cc2OC[C@@H](C)N(C(=O)c2ccccn2)C[C@@H]1C,.,.,.,.,-1,.,.
COc1ccccc1/C=N/N=C(/N)N[N+](=O)[O-],6,-3,23,-1,1,.,.
COC(=O)c1sccc1NC(=O)c1cccnc1,9,4,6,-1,.,.,.
CCOC(=O)Cc1csc(/N=C/c2c(O)n(-c3ccc(C)cc3C)c(=O)c3ccccc23)n1,1,53*,14,1,1,60*,42*
CCOCCCn1c(N)c(C(=O)Nc2sc3c(c2C(=O)OC)CCCC3)c2nc3ccccc3nc21,-12,46*,22,-6,.,188*,153*
CC1(C)Cc2c(c(-c3ccco3)nc3sc4c(NCCN5CCOCC5)ncnc4c23)CO1,3,27*,35*,9,0,5,-1
COc1cc(/C=C/C(=O)Nc2ccc3[nH]c(=O)[nH]c3c2)cc(OC)c1OC,-12,3,12,-15,1,.,.
Cc1coc2c1c(C)cc1oc(=O)c(CC(=O)NCCC(=O)O)c(C)c12,-4,91*,10,4,1,62*,57*
O=c1cc(-c2ccccc2)c2cc(Cl)c(O)c(CN3CCOCC3)c2o1,-6,9,7,3,1,.,.
COc1ccc(/C=C2\OC(=O)c3c(OC)cccc32)cc1OC,-4,30*,6,0,.,125*,97*
COc1ccc2c3c(n(C)c2c1)[C@@H](CO)N(Cc1ccc2c(c1)OCO2)CC31CN(C(=O)C2CC2)C1,.,.,.,.,0,.,.
C[C@H](CO)N1C[C@H](C)[C@H](CN(C)CC2CCCC2)OCc2cnnn2CCCC1=O,.,.,.,.,1,.,.
CNC(=O)c1ccc(Nc2nnc(C)c3ccccc23)cc1,-10,0,29,-5,0,.,.
CCN(CC)C(=O)[C@H]1C[C@H](CC(=O)NCc2ccc(OC)c(OC)c2)C(=O)N2CCc3c([nH]c4cc(-c5ccco5)ccc34)[C@]12C,-2,46*,16,14,0,144*,105*

# Source: PubChem (several laboratories)
